Screening results as filed in PubChem.
Sm TGR block: qHTS Assay for the Inhibitors of Schistosoma Mansoni Peroxiredoxins; Schistosoma mansoni thioredoxin glutathione reductase (TGR), Q962Y6; purified TGR, DTNB reduction, TNB absorbance 405 nm; Potency, µM (doses to about 114 µM), inactives show at the highest dose activity change, negative = inhibition, hits mostly inhibitors; 3% of 360,000 active; AID 485364, 2010; note: % is set by controls: 0 for no effect and ±100 for the full control effect; nearly all actives have a fitted effect of over 60% in size
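TGR 20 nM + NADPH 100 uM (dispensed conc.), cpd preinc 15 min RT; start with NADPH (500 uM addition) then DTNB (15 mM addition). Kinetic TNB absorbance, 405 nm filter. Four-parameter Hill fit across titration.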
AmpC no deterg: qHTS Inhibitors of AmpC Beta-Lactamase (assay without detergent); 0.52% of 330,000 active; P00811; AID 485341, 2010; Potency, µM (series often up to 57.1 µM), inactives show at the top dose activity change, negative = inhibition, most hits filed as inhibitors; AmpC nitrocefin hydrolysis, absorbance 480 nm, 0.0001% Triton;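 note: plate controls were no compound for no effect and no enzyme for full effect; nearly all actives have a fitted effect of over 20% in size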
Target sequence (P00811 whole entry, looked up): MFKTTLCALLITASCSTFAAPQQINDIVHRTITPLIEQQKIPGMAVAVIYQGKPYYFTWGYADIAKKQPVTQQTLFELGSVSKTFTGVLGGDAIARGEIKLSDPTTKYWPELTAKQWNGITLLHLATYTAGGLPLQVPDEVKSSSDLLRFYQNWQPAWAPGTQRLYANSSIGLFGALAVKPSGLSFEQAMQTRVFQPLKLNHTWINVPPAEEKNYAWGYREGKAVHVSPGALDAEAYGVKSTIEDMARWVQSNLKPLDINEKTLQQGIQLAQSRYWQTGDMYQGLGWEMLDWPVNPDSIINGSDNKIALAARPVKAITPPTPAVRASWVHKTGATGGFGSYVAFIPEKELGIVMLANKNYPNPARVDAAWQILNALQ
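20 mM phosphate pH 7.0 + 0.01% (detergent screen) or 0.0001% Triton X-100; 5.3 nM AmpC reagent; cpd preinc 15 min RT; nitrocefin (800 uM stock) to start; A480 q20 s × 4 min; Activity was normalised to no-enzyme and no-compound control wells.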
AmpC inh detg: qHTS Inhibitors of AmpC Beta-Lactamase (assay with detergent). Potency, µM (doses to about 114 µM), inactives show top-dose activity change, negative = inhibition, hits mostly inhibitors. AID 485294, 2010. P00811. AmpC hydrolysis of nitrocefin, absorbance 480 nm, 0.01% Triton. 0.041% of 370,000 active;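 note: 0% = no-compound wells and -100% = no-enzyme wells; nearly all actives have a fitted effect of over 25% in size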
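AmpC (5.3 nM in the dispensed reagent) in 20 mM phosphate pH 7.0 with 0.01% (detergent screen) or 0.0001% Triton X-100 was preincubated with compounds for 15 min at room temperature. Nitrocefin was then added from an 800 uM solution, and hydrolysis was followed at 480 nm.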
Pf growth 48h: Primary qHTS for delayed death inhibitors of the malarial parasite plastid, 48 hour incubation | P. falciparum luciferase growth in erythrocytes, 48 h | Potency, µM (doses to about 28.7 µM), for inactives: at the top dose activity change, negative = inhibition, usual class: inhibitors | 5.9% of 310,000 active; note: % is set by controls: 0 for no effect and ±100 for the full control effect
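Luminescence readout; reporter = integrated firefly luciferase in P. falciparum. RBC culture at 2% hematocrit, 0.1% parasitemia final, 37 C/5% CO2; decreased signal taken as growth inhibition.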
Pf growth 96h: Primary qHTS for delayed death inhibitors of the malarial parasite plastid, 96 hour incubation. AID 504834, 2011. P. falciparum luciferase reporter growth, 96 h. 6.9% of 320,000 active. Potency, µM (titrated, usually from 28.7 µM), for inactives: at the highest dose activity change, negative = inhibition, most hits filed as inhibitors; note: % is set by controls: 0 for no effect and ±100 for the full control effect
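Two-generation exposure (96 h) targets delayed-death phenotype. Reporter parasites carrying integrated firefly luciferase, in red cells at 2% hematocrit and 0.05% parasitemia final, kept at 37 C, 5% CO2; luminescence loss indicates inhibition.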
SARS PLpro yeast: qHTS of Yeast-based Assay for SARS-CoV PLP | S. cerevisiae expressing SARS-CoV PLpro, growth rescue | Potency, µM (doses to about 32.9 µM), without a hit: at the top dose activity, positive = growth rescue, hits mostly activators | 0.19% of 330,000 active; calls by dose curve; note: 0% is about no effect; nearly all actives have a fitted effect of over 55% in size
An asterisk follows results filed as active; ? = inconclusive; . = not tested or not shown; [ ] = dose if it differs, or a comment. Shown are actives, neighbours in structure and some others; about 12% of the full set was active somewhere. Unless noted, calls come from the whole dose curve; as a rule, active = well fitted curve in the direction sought with a large enough effect; inconclusive = small, poorly fitted or top-dose-only effect, or another doubt; inactive = no such curve, though single readings can be large; an effect the other way counts as inactive or inconclusive. Potency is the fitted concentration of half-maximal effect.

SMILES	Sm TGR block	AmpC no deterg	AmpC inh detg	Pf growth 48h	Pf growth 96h	SARS PLpro yeast
CC(C)CNC(=O)c1cccc(NC(=O)C(C)C)c1	1%	-6%	0%	11%	?	1%
O=C1Nc2ccccc2Oc2cc(Oc3cccc(Cl)c3)ccc21	0%	.	0%	.	.	.
Cc1ccc(CNC(=O)CCCCn2c(=O)[nH]c3ccsc3c2=O)cc1	2%	-26%	-1%	-4%	10µM*	3%
Cc1cccn2c(CNCCCn3ncc4ccccc43)c(C(=O)N3CCCCC3)nc12	0%	74%	1%	?	15µM*	1%
O=C(Nc1cnn(Cc2ccc(Cl)cc2)c1)c1ccc([N+](=O)[O-])cc1	7%	50%	?	?	?	2%
COc1ccc(-c2nn(-c3ccccc3)cc2/C=N/NC(=O)c2ccc3c(c2)OCO3)cc1	3%	58%	7%	?	?	3%
O=C(/C=C/c1ccccc1)NCCO	.	.	.	8%	-1%	.
Cc1cc(C(=O)OCC(=O)N2CC(=O)Nc3ccccc32)c(C)n1-c1ccccc1	-4%	-4%	5%	?	?	11%
O=C(Nc1ccon1)c1cc(-c2ccccc2)nc2ccccc12	-11%	-32%	-10%	7.4µM*	.	3%
O=C(NCCCc1nc2ccccc2[nH]1)c1ccc(F)cc1	1%	-6%	-7%	13%	10µM*	1%
CCOC(=O)c1ccccc1NC(=O)CSc1nc2ccccc2o1	15%	-12%	-14%	37%	-8%	10%
COc1cc(OC)c2ccc(=O)oc2c1C(CC(=O)N1CCCC1)c1ccc(N(C)C)cc1 (stereo not drawn)	-10%	129%	5%	?	?	1%
COc1ccc(NC(=S)NC(NC(=O)c2cccc(C)c2)C(Cl)(Cl)Cl)c([N+](=O)[O-])c1 (stereo not drawn)	0%	4µM*	0%	3.3µM*	-19%	0%
O=C(NCC1CCCCC1)C12CN(Cc3ccccc3)CC1C(c1cccc([N+](=O)[O-])c1)=NO2 (stereo not drawn)	-3%	-25%	1%	1.7µM*	?	-7%
CC1(C)C(=O)Nc2ccccc2N1C(=O)COc1ccccc1C#N	.	-15%	.	.	.	-14%
CC(C)c1ccccc1-n1c(SCC(=O)N2CCc3ccccc3C2)nc2ccccc2c1=O	-11%	-16%	7%	1.5µM*	5.9µM*	28%
COC(=O)/C(=C(/F)Sc1cc(C)c(O)c(C)c1)C(F)(F)F	?	-22%	-4%	9.3µM*	.	-44%
CN(C)c1cccc(C(=O)Nc2nc3ccccc3[nH]2)c1	-5%	-37%	-11%	-62%	-62%	-1%
Cc1cccc2cc(CN(Cc3ccco3)C(=O)Nc3cccc(C#N)c3)c(Cl)nc12	24%	-35%	-2%	9.3µM*	13µM*	-6%
CCN(CC)C(=O)CN(c1cc2c(cc1OC)oc1ccccc12)S(=O)(=O)c1ccccc1	19%	.	-1%	9.3µM*	10µM*	.
O=C1N(Cc2cccc(Cl)c2)C[C@@H]2C[C@@H](c3ccsc3)N3CCC[C@@]123	?	29%	0%	8.3µM*	5%	1%
Cc1ccc(-c2nn(-c3ccccc3)cc2C(=O)O)o1	20µM*	-31%	-5%	29%	53%	0%
C=CCn1c(SCc2csc(C)n2)nc2sc3c(c2c1=O)CCC(C)C3 (stereo not drawn)	0%	-6%	1%	12µM*	?	-6%
Cc1ccc(C(=O)N/C(=C/c2cccs2)C(=O)N2CCCCCC2)cc1	1%	2%	2%	-3%	-2%	-5%
C=CCC(COCc1ccccc1)NS(=O)(=O)c1ccccc1Br (stereo not drawn)	10%	-19%	4%	13µM*	?	-2%
COc1ccc(CN2C(=O)NC(=O)/C(=C\c3ccco3)C2=O)cc1	?	-51%	?	?	21%	-3%
CCCn1c(NCc2ccco2)nc2ccccc21	-1%	-38%	-1%	-22%	.	-1%
